Experimental data as given in PubChem BioAssay AID1159580 (chemical genetic matrix, 2015).
“And” between values parts separate entries of the source, which are not always exact repeats. Identical values can stand only once. Among all 5,500 compounds or so, about 2,000 (36%) were called active. Inconclusive results (about 18%) are left out. No stated cut-off is given here; in the data, active means normalized growth mostly below about 0.91 (no sharp cut-off); inconclusive means no clear call, values can overlap the other calls; inactive means mostly above about 0.92. The list shows a part of the results.

Assay: chemical genetic growth profiling, strain panel (AID 1159580);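 further: tested at 20 µM; growth read once vehicle control cultures reached saturation at 30 °C; 1 = growth at the plate median or of vehicle wells; lower values mean less growth of the strain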
Conditions: S. cerevisiae deletion strains, growth OD

Measured: normalized growth

COCCOC(=O)C1=C(C)NC(C)=C(C(=O)OC(C)C)C1c1cccc([N+](=O)[O-])c1 (stereo not given)
inactive: locus YAL013W, strain DEP1, hits give low values 1.01 | locus YAL021C, strain ccr4, hits give low values 1.04 | locus YAL026C, strain drs2, hits give low values 1.02 | locus YAL030W, strain snc1, hits give low values 1.02 | locus YAL040C, strain CLN3, hits give low values 1 | locus YBL061C, strain skt5, hits give low values 1.02 | locus YBR009C, strain hhf1, hits give low values 0.988 | locus YBR021W, strain FUR4, hits give low values 1.01 | locus YBR023C, strain chs3, hits give low values 1.02 | locus YBR171W, strain sec66, hits give low values 1.02 | locus YBR229C, strain ROT2, hits give low values 0.999 | locus YBR231C, strain swc5, hits give low values 0.996 | locus YBR279W, strain paf1, hits give low values 0.992 | locus YCL011C, strain gbp2, hits give low values 1.02 | locus YCL016C, strain dcc1, hits give low values 1.01 | locus YCL029C, strain bik1, hits give low values 1.02 | locus YCL061C, strain MRC1 (second series), hits give low values 1.01 | locus YCL069W, strain vba3, hits give low values 1.02 | locus YCR088W, strain abp1, hits give low values 1.01 | locus YDL005C, strain med2, hits give low values 1.01 | locus YDL035C, strain GPR1, hits give low values 1.01 | locus YDL040C, strain nat1, hits give low values 0.999 | locus YDL074C, strain BRE1, hits give low values 0.996 | locus YDL101C, strain DUN1, hits give low values 1.01 | locus YDL134C, strain PPH21, hits give low values 1.01 | locus YDL185W, strain tfp1, hits give low values 1.02 | locus YDL192W, strain arf1, hits give low values 1.02 | locus YDR001C, strain nth1, hits give low values 1.01 | locus YDR069C, strain doa4, hits give low values 0.982 | locus YDR101C, strain arx1, hits give low values 1.01 | locus YDR137W, strain rgp1, hits give low values 0.925 | locus YDR150W, strain NUM1, hits give low values 1.01 and 0.999 | locus YDR159W, strain sac3, hits give low values 0.967 | locus YDR162C, strain NBP2, hits give low values 0.992 | locus YDR195W, strain ref2 1.01 | locus YDR297W, strain sur2, hits give low values 1.01 | locus YDR318W, strain mcm21, hits give low values 1.01 | locus YDR334W, strain swr1, hits give low values 1 | locus YDR335W, strain msn5, hits give low values 1.01 | locus YDR363W, strain ESC2, hits give low values 1.01 | locus YDR388W, hits give low values 1.01 | locus YDR392W, strain spt3, hits give low values 0.977 | locus YDR502C, strain sam2, hits give low values 1 | locus YEL003W, strain gim4, hits give low values 1.01 | locus YEL037C, strain rad23, hits give low values 1.01 | locus YEL061C, strain CIN8 (second series), hits give low values 1 | locus YEL061C, strain CIN8, hits give low values 1 | locus YER002W, strain NOP16, hits give low values 0.993 | locus YER015W, strain faa2, hits give low values 1.01 | locus YER016W, strain bim1, hits give low values 0.989 | locus YER110C, hits give low values 1.02 | locus YER111C, strain swi4, hits give low values 1.02 | locus YER155C, strain BEM2 (second series), hits give low values 1.03 | locus YER155C, strain BEM2, hits give low values 1.02 | locus YER167W, strain BCK2, hits give low values 1.01 | locus YFR010W, strain ubp6, hits give low values 1.01 | locus YGL078C, strain dbp3, hits give low values 1.01 | locus YGL086W, strain mad1, hits give low values 0.992 | locus YGL167C, strain pmr1, hits give low values 1 | locus YGL173C, strain kem1, hits give low values 1.01 | locus YGL227W, strain vid30, hits give low values 1.03 | locus YGL240W, strain doc1, hits give low values 0.984 | locus YGL248W, strain PDE1, hits give low values 1 | locus YGL253W, strain hxk2, hits give low values 1.01 | locus YGR078C, strain PAC10, hits give low values 1 and 0.918 | locus YGR135W, strain pre9, hits give low values 0.997 | locus YGR229C, strain SMI1, hits give low values 1 | locus YGR252W, strain gcn5, hits give low values 0.961 | locus YHR013C, strain ard1, hits give low values 1.02 | locus YHR027C, strain rpn1, hits give low values 1.01 | locus YHR030C, strain SLT2, hits give low values 1.01 and 0.955 | locus YHR079C, strain IRE1 (second series), hits give low values 1 | locus YHR079C, strain IRE1, hits give low values 0.95 | locus YHR094C, strain hxt1, hits give low values 1.01 | locus YHR129C, strain ARP1, hits give low values 0.999 | locus YHR142W, strain chs7, hits give low values 1.04 | locus YHR200W, strain rpn10, hits give low values 1.02 | locus YIL066C, strain RNR3, hits give low values 1.01 | locus YIL073C, strain SPO22, hits give low values 1.04 | locus YIL125W, strain kgd1, hits give low values 1.01 | locus YIR030C, strain dcg1, hits give low values 1.01 | locus YJL092W, strain hpr5, hits give low values 1.02 | locus YJL095W, strain BCK1 (second series), hits give low values 1.02 | locus YJL095W, strain BCK1, hits give low values 1 and 0.972 | locus YJL115W, strain asf1, hits give low values 1.02 | locus YJL129C, strain trk1, hits give low values 0.987 | locus YJL134W, strain LCB3, hits give low values 1.01 | locus YJL154C, strain vps35, hits give low values 1 | locus YJL164C, strain tpk1, hits give low values 1.02 | locus YJL166W, strain qcr8, hits give low values 1.02 | locus YJL168C, strain set2, hits give low values 1.01 | locus YJL187C, strain SWE1 (second series), hits give low values 1 | locus YJL187C, strain SWE1, hits give low values 1.01 | locus YJR043C, strain POL32, hits give low values 0.999 | locus YJR066W, strain TOR1, hits give low values 0.946
